Results published in PubChem BioAssay AID605 (National Center for Advancing Translational Sciences (NCATS), 2007).
Hit rate of the full screen: of about 71,000 compounds, about 35 (0.05%) were called active. Calls come from the whole dose curve; as a rule, active = well fitted curve in the direction sought with a large enough effect; inconclusive = small, poorly fitted or top-dose-only effect, or effect the other way; inactive = flat fitted curve, though single readings scatter. Only a sample is shown.

Target: tRNA threonylcarbamoyladenosine biosynthesis protein TsaE (Escherichia coli (strain K12)) (UniProt P0AF67)
Experiment: qHTS Assay for Inhibitors of YjeE
Details: purified YjeE enzyme, qHTS inhibition assay
Description: NIH Molecular Libraries Screening Centers Network [MLSCN]
NIH Chemical Genomics Center [NCGC]
Assay Provider: Eric Brown, McMaster University
YjeE is an essential E.coli protein of unknown function that binds adenosine diphosphate (ADP). A complex of YjeE and BODIPY Texas Red-labeled ADP probe (Invitrogen, catalog number A22359) is incubated with library members. Inhibitors of YjeE-ADP binding are detected by a decrease in the fluorescence polarization (FP) of the fluorophore. Purified YjeE was supplied by Chand Mangat and Eric Brown, McMaster University.
NCGC Assay Protocol Summary:
2 uM probe/10 uM YjeE in columns 1, 2, 5-48. Titration of ADP control (from 40 mM, then 1:2) pin-transferred to top half of column 2. Column 1 and bottom half of column 2 are neutral.
Two and a half uL of reagents were dispensed to 1536-well Greiner black plates. Compounds and controls (20 nL) were transferred via Kalypsys PinTool. The plates were incubated for 15 min at room temperature, and then read on ViewLux (Perkin-Elmer) High-throughput CCD imager using BODIPY polarization filter set and 30 seconds exposure time. During dispense, reagent bottle was kept submerged into 4 deg C water bath and all liquid lines were covered with aluminum foil to minimize probe and protein degradation.
Keywords: NIH Roadmap, MLSCN, MLI, MLSMR, qHTS, NCGC, YjeE

outcome, inactive:
CCc1ccc(Nc2ncc3c(n2)CC(c2ccco2)CC3=O)cc1 (stereo not given)
COc1ccc(CN(C(=O)c2cccs2)c2nccs2)cc1OC
Cc1ccc(C(=O)CS(C)(=O)=O)cc1
CC(C)C(=O)N1CCN(CCN=CC2=C(O)CC(c3ccco3)CC2=O)CC1 (stereo not given)
COc1cccc(N2CCN(C(=O)C3CCCN(S(=O)(=O)c4cnc[nH]4)C3)CC2)c1 (stereo not given)
O=C(Nc1c(C(=O)N2CCCCC2)cnn1-c1ccccc1)c1ccco1
COc1ncc2nc(-c3ccc(Cl)cc3)c(=O)n(-c3ccccc3)c2n1
COc1cc2[nH]c(=S)n(Cc3ccc(C)o3)c(=O)c2cc1OC
CCC(C)(C)N=C(NC#N)Nc1cccnc1
C[C@@H](Nc1nc(-c2ccccc2)nc2c1oc1ccccc12)C(=O)O
Cc1ccc(N(CC(O)CN2CCCC2)S(=O)(=O)c2ccccc2)cc1 (stereo not given)
COc1ccc(N2C(=O)CC(N3CCC(C(N)=O)CC3)C2=O)cc1 (stereo not given)
CCCCCCn1c(CN2CCCC(C)C2)nc2c1c(=O)n(C)c(=O)n2C (stereo not given)
O=NO
Cc1ccc(S(=O)(=O)NC(=O)NN2C[C@H]3CCC[C@@H]3C2)cc1
CCCn1c(=O)c(-c2ccccc2)c(O)c2ccccc21
CC(C)CC1(C(=O)NCc2ccccn2)C=CCN1C(=O)c1ccccc1 (stereo not given)
COCCOC(=O)C1=C(C)Nc2nc(C)nn2C1c1ccccc1 (stereo not given)
CCCC(=O)Nc1nnc(CC(=O)OCC)s1
O=C(O)[C@@H](S)[C@H](S)C(=O)O
